Ins promoter up: insulin promoter activators in MIN6 cells, imaging, high-content screening, mouse beta cells | MIN6 insulin promoter-GFP reporter; active compounds read high | z-score at 5 µM | 190,000 tested, 0.3% active | AID 1625, 2009;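 active = z-score above 3 at 5 µM with at least 500 cells counted in the well; inconclusive = wells under 500 cells, flagged as cytotoxic or low count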
L major viab: Leishmania major promastigote growth inhibition, primary screen | Leishmania major promastigotes, resazurin fluorescence viability | inhibition, % at 10 µM | 200,000 tested, 9% active | AID 1063, 2008; in the data active = inhibition above about 50%;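 also: promastigotes grown with compound for 44 hours at 28 °C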
Cl transport mod: KCC2 cotransporter modulators, thallium flux, primary screen, cell-based, HEK293 KCC2, FluoZin-2 fluorescence, MLSMR; 190,000 tested, 2.2% active; B-score of Tl+ flux slope (higher = more flux/activation; lower = inhibition) at 10 µM; Solute carrier family 12 member 5 (Homo sapiens), Q9H2X9; KCC2 cells, thallium flux FluoZin-2 fluorescence;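 active = thallium flux slope and its plate-corrected score both differing from the plate sample mean at a set confidence after two filtering rounds, in either direction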;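 also: slope of fluorescence scaled to starting intensity during 10 to 20 s after thallium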
WT yeast gro inh: growth inhibition of WT strain, primary screen, mitochondrial fusion inhibitor project, WT and mutant strains, chemical genetic; mitochondrial fusion phenotypic screen; inhibition, % at 10 µM; 190,000 tested, 2.1% active; AID 1362, 2008; in the data active = inhibition above about 58%; tested in S. cerevisiae
Insulin prom inh: inhibitors of insulin promoter-driven GFP, primary screen, imaging, TRM-6 cells (human fetal islet line), eGFP reporter, cell count; 130,000 tested, 0.9% active; reporter expression induced with tamoxifen; AID 1273, 2008; inhibition, % at 2 µM;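 active = inhibition above the mean plus 3 SD, with well images judged a real hit on visual review, cut at about 60% in these data, passing the limit was not always enough; inconclusive = inhibition over the cutoff but images rejected on review; inactive = inhibition not above the cutoff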
ROMK primary: ROMK potassium channel modulators, primary screen, cell-based, thallium flux, MLSMR library; 130,000 tested, 2% active; B-score at 10 µM; Tet-inducible ROMK, thallium flux fluorescence; actives lie on both sides; ATP-sensitive inward rectifier potassium channel 1 (Homo sapiens), P48048;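 active = signal ratio slope over the read window, or its plate-corrected B-score, at least 3 SD from the plate mean, either direction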;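 also: B-score of the F/F0 ratio slope over 7 to 12 s after thallium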
Target sequence (P48048 whole entry, looked up): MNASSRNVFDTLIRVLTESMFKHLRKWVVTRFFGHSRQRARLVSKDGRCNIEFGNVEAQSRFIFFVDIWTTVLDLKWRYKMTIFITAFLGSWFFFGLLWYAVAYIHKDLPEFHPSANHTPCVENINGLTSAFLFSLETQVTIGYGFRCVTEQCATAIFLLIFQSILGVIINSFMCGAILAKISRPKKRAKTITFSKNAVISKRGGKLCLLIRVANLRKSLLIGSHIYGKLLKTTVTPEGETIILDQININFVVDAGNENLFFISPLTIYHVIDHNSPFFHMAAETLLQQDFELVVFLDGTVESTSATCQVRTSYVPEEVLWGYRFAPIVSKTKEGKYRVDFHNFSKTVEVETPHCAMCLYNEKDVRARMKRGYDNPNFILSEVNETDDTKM
ROMK retest: ROMK channel modulator hit retest, confirmation, cell-based, thallium flux, duplicate, resupplied hits. shares compounds with ROMK primary. fluorescence ratio; active compounds read low. normalized thallium flux (F/F0 slope) at 10 µM. 3,000 tested, 54% active. AID 1917, 2009;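 active = Flux at 10 µM at least 3 SD below or above vehicle control mean in one or both replicates; inconclusive = no clear call, values can overlap the other calls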
* hit, by the source's call; i = inactive; ? = inconclusive; . = not tested or not shown. Only some compounds are listed: those with a hit (about 12% of all), similar ones and a draw of the others.

SMILES	Ins promoter up	L major viab	Cl transport mod	WT yeast gro inh	Insulin prom inh	ROMK primary	ROMK retest
Cc1cc(C(=O)CS(=O)c2ccc(F)cc2)cc(C)c1OC(=O)N(C)C (configuration not stated)	1.19	-3.2	0.63	-5.6	14.3	2.34	.
CCN(CC)c1ccc(N=Cc2c(O)n(CCC3=CCCCC3)c(=O)[nH]c2=O)cc1	0.87	11.7	.	1.3	64.3	-7.12*	0.0367*
CN(C)c1ccc(-[n+]2c(-c3ccccc3)cc(-c3ccccc3)cc2-c2ccccc2)cc1	?	100.4*	-0.859	77.0*	.	-2.22*	0.0364*
O=[N+]([O-])c1ccc(N2CCCNCC2)c2ncccc12	-0.22	.	-0.00536	.	.	.	0.0389*
CN(C/N=C(\N)N[N+](=O)[O-])S(=O)(=O)c1ccccc1	0.26	-3.7	0.214	0.8	15.0	-0.81	.
CCCCn1c(C)c(C(=O)OCC)c2c(CN3CCOCC3)c(O)ccc21	0.03	9.9	.	10.0	20.7	-2.32*	0.0657*
CN(CCCCC(=O)/C=N/O)Cc1ccccc1 (tested in a mixture with another compound)	-0.47	-2.6	.	-9.2	-3.7	3.25*	0.0829
Cc1noc(C)c1C(=O)N1CCC2(CC1)OCCO2	-0.01	-7.7	0.627	4.9	7.9	3.05*	0.0869
Cc1c(/C=C2/CC3C4CC=C5CC(O)CCC5(C)C4CCC3(C)C2=O)cnn1C (configuration not stated)	.	2.1	0.502	.	16.7	.	.
Cc1ccc(C(=O)n2cc(CCN3CCS(=O)(=O)CC3)c3ccccc32)cc1	.	-4.1	0.479	21.7	-46.0	.	.
Cc1cccc2c1N(N=O)CCC2	0.06	18.4	0.507	-15.2	0.0	.	.
O=c1[nH]c(=S)n(C2CC2)c(O)c1C=NCCN1CCOCC1	0.27	.	1.55	.	.	.	.
CCn1cc(C(=O)N2CCCCC2)c2ccccc21	2.08	3.2	0.285	-1.3	.	0.713	.
CCCCCc1nc2c(c(=O)c3ccccc3n2C)c(=O)n1C1CCCCCC1	-2.34	98.5*	-1.2	97.2*	.	.	0.0529*
O=C1NC(=O)N(Cc2ccccc2Cl)C(=O)/C1=C/N1CCOCC1	.	-5.6	.	-19.1	0.0	.	0.0598*
CN1CCc2nc3sc(C#N)c(N)c3c(-c3cccs3)c2C1	.	8.8	.	-14.2	38.5	2.97	?
c1cc(C2N3CCCN2CC3)ccn1 (configuration not stated)	0.14	.	.	.	.	.	.
COc1ccc(C)cc1NC1=NCCCS1	0.17	5.3	-0.75	9.7	-27.8	-0.338	.
CC(/C=N/NC(=O)c1n[nH]c2c1CCC2)=C\c1ccccc1	-0.97	-0.2	-0.624	6.1	-58.3	5.51*	0.0903
Oc1cccc2nc3ccccc3nc12	-0.72	.	2.96	.	.	.	.
CCC(=NCc1cccnc1)c1c(O)n(-c2ccc(Cl)cc2)c(=O)[nH]c1=O	-0.46	.	1.55	.	.	0.838	.
c1ccc(-c2cc(-c3ccccc3)[n+](-c3ccccc3)c(-c3ccccc3)c2)cc1	-4.08	.	-1.48	.	.	-3.57*	0.044*
CCCCC(=O)N/N=C/c1c(O)n(CCCC)c(=S)[nH]c1=O	0.36	.	-1.47	.	.	0.247	.
CCOC(=O)c1c(-n2c(C)cc(C=C3C(=O)NC(=O)NC3=O)c2C)sc2c1CCCC2	0.13	83.9*	0.55	-17.9	47.2	-4.66*	?
Cc1ccccc1N1C(=O)NC(=O)/C(=C\c2cc(Br)c(N3CCOCC3)o2)C1=O	0.84	-0.8	i	-7.9	.	.	0.0246*
SMILES	Ins promoter up	L major viab	Cl transport mod	WT yeast gro inh	Insulin prom inh	ROMK primary	ROMK retest
CCNC(=O)C1OC(n2cnc3c(N)ncnc32)C(O)C1O (configuration not stated)	.	0.0	.	.	30.8	4.29*	?
Cc1cccc(N/N=C(\C(N)=O)C2=NC(C)(C)Cc3ccccc32)c1	-0.39	36.0	0.0188	56.6	10.0	-3.05*	0.0588*
O=c1c(C=NCCN2CCNCC2)c(O)n(C2CCCCC2)c(=O)n1C1CCCCC1	-0.19	43.5	0.54	13.8	-12.5	-3.71*	0.0751
O=c1[nH]c(=O)n(CCC2=CCCCC2)c(O)c1/C=N/Nc1cccc2ccccc12	-0.72	.	1.15	.	.	.	.
O=C(C1CC(c2ccccc2O)=NO1)N1CCC2(CC1)OCCO2 (configuration not stated)	-0.68	0.2	0.0629	-28.3	-33.3	-0.44	.
O=c1[nH]c(CN2CC=C(c3ccccc3)CC2)nc2scc(-c3ccccc3)c12	0.73	.	0.69	.	.	.	.
c1ccc2c(c1)CC1CNCc3cccc(c31)S2 (configuration not stated)	.	29.1	2.39	4.2	-54.5	-2.79*	0.0538*
CSc1ccc(C(=O)C(C)(C)N2CCOCC2)cc1	0.16	48.2	.	-2.4	-257.1	-0.197	.
C=C(COC(=O)CCC(=O)O)CC1CC(O)[C@]2(C)OC3CC4OC5C[C@]6(C)O[C@]7(C)CCC8OC9C[C@]%10(C)OC%11C(C)=CC(=O)OC%11CC%10OC9C[C@@H](C)C8OC7CC6O[C@]5(C)C/C=C\C4OC3CC2O1 (some centres not stated)	1.18	.	0.576	.	.	.	0.0806
Cc1ccc(NP(=O)(Oc2ccccc2F)Oc2ccccc2F)cc1	-0.5	13.3	.	5.7	.	.	.
O=c1[nH]c(O)c(/C=C2\C=NN=C2c2ccccc2)c(=O)[nH]1	-0.92	-8.5	-1.36	22.3	7.2	-1.09	.
Cc1ccc2c(c1)C1CN(C)CCC1N2C(=O)/C(C#N)=C/c1ccc2c(c1)OCO2 (configuration not stated)	0.07	1.9	0.272	-1.3	0.0	-3.12*	0.053*
COc1cc2c(cc1OC)-c1c(OC)c(OC)c(OC)c3ccnc(c13)C2=O	-1.63	77.7*	-2.87	5.8	-90.5	-4.78*	0.0479*
CCCCS(=O)(=O)N1CCN(C(=N)N[N+](=O)[O-])CC1	.	-3.1	0.512	8.4	36.4	0.12	.
CCC(C)n1c(O)c(C=NCCc2ccccc2)c(=O)[nH]c1=S (configuration not stated)	-0.1	.	-0.183	.	.	.	.
O=c1c(C=Nc2cccnc2Cl)c(O)n(CCCCl)c(=O)n1C1CCCCC1	0.27	0.3	1.34	3.2	-25.0	-0.391	.
O=Cc1c(C(=O)O)n(Cc2ccc(Cl)cc2)c2ccccc12	1.87	-2.7	-1.76	-13.5	-59.3	.	0.0525*
COc1cc(N2CCOCC2)ccc1/C=C1\C(=O)NC(=O)N(C2CCCCC2)C1=O	0.22	-4.4	0.16	2.1	-3.3	-2.52*	0.072

Screening data: PubChem, several laboratories
